# Source: PubChem BioAssay AID602142 (NMMLSC, 2011)
# The list shows a part of the results. The source made the active and inactive calls. No rule for the calls is given here.
# Target: Lethal factor (Bacillus anthracis) (UniProt P15917)
# Experiment: Bacillus anthracis LF protease inhibitors, confirmation, biochemical, multiplex microsphere, cherry pick 1 (AID 602142)
# Conditions: multiplex microsphere protease cleavage assay, at 10 µM, hits give high values
# Chain of Lethal factor (Bacillus anthracis) (P15917 whole entry, looked up): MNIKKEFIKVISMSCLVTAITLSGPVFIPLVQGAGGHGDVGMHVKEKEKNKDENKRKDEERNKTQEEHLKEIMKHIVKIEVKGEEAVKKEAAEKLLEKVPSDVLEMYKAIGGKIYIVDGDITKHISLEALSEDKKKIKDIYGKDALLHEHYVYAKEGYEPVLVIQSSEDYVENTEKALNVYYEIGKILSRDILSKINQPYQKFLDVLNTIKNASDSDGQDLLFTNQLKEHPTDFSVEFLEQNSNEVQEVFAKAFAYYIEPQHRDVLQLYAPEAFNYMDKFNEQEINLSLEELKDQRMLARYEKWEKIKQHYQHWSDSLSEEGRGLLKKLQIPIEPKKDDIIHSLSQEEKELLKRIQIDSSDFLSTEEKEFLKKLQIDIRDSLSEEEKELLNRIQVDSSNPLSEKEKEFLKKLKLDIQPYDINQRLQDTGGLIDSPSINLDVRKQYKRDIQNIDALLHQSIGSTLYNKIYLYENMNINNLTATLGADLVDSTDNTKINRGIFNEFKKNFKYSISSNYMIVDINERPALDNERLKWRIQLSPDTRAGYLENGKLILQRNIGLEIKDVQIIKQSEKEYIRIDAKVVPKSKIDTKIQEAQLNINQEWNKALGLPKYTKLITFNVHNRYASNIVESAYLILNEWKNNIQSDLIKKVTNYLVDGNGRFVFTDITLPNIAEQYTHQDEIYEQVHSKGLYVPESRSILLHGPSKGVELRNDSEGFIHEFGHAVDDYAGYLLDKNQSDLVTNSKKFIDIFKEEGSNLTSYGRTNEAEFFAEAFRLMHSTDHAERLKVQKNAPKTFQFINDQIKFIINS
row,SMILES,inhibition
1,CCOCCn1c(-c2ccccc2)nc2ccccc21,-0.9% (inactive)
2,Cc1ccc(C(=O)COc2cccc(NC(=O)c3ccco3)c2)cc1,-1.8% (inactive)
3,Nc1ccccc1Sc1cc(Cl)nnc1Cl,-3.5% (inactive)
4,CC(C)Cc1nnc(NC(=O)CCC(=O)Nc2ccc3cn[nH]c3c2)s1,-2.6% (inactive)
